# Data reported in PubChem BioAssay AID2451 (National Center for Advancing Translational Sciences (NCATS), 2010).
# The whole screen tested about 290,000 compounds, of which about 2,100 (0.72%) were called active. Not shown: some 4% with an inconclusive outcome. Shown is part of a subset that was picked to be rich in actives. Unmarked numbers belong to inactive results. Calls come from the whole dose curve; as a rule, active = well fitted inhibition curve with a large enough effect; inconclusive = small, poorly fitted or top-dose-only effect, or effect the other way; inactive = flat fitted curve, though single readings scatter.
# Target: Fructose-bisphosphate aldolase (Giardia intestinalis (strain ATCC 50803 / WB clone C6)) (UniProt A8B2U2)
# Sequence (A8B2U2 whole entry, looked up): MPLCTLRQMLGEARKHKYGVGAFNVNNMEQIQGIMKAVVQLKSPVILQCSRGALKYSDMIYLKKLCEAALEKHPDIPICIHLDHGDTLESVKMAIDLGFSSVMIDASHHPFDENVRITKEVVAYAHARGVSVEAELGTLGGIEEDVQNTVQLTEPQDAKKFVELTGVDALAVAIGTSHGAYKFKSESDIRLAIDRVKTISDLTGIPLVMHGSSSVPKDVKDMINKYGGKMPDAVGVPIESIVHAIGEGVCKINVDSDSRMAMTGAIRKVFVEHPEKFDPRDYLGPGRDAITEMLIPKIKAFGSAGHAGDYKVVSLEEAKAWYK
# Experiment: qHTS Assay for Inhibitors of Fructose-1,6-bisphosphate Aldolase from Giardia Lamblia; note: nearly all actives have a fitted effect of over 55% in size
# Settings: purified Giardia FBPA; series mostly up to 59.6 µM; activity, negative = inhibition: at the top concentration
# Excerpt: Assay Provider: Osnat Herzberg, University of Maryland
# The objective of this project is to obtain compounds that inhibit Giardia lamblia growth. G. lamblia is a human pathogen which afflicts impoverished nations; it is the most common cause of outbreaks of diarrhea in the United States. During the course of our study of potential drug targets in Giardia, we have identified the Class II (Zn2+ functions in electrophilic catalysis) fructose-1,6-bisphosphate aldolase (FBPA) as an excellent candidate for drug targeting. FBPA is a key glycolytic pathway enzyme, essential for G. lamblia survival. The human FBPA belongs to the Class I aldolases, which have a different substrate binding site structure and a radically different catalytic mechanism (employing a lysine-Schiff base intermediate). Therefore, affinity-based or mechanism-based inhibitors of the Giardia FBPA are expected not to interfere with the catalytic function of the human FBPA.
# A glyceraldehyde-3-phosphate dehydrogenase/triose phosphate isomerase/NAD/arsenate coupled assay was adapted to the 1536-well HTP format for use in the primary screen. This was done by coupling it to a diaphorase/resazurin/resorufin reaction that can be monitored by fluorescence (excitation, 544 nm; emission, 590 nm). Compounds identified in this screen will be further evaluated by coupling the glycerol-3-phosphate/triose phosphate isomerase/NADH assay to a phenazine methosulfate/tetranitroblue tetrazolium color reaction. False positives due to the dehydrogenases and diaphorase inhibition will be eliminated, and selectivity assay will triage inhibitors of mammalian triose phosphate isomerase and the Class I FBPA. G. lamblia FBPA inhibitors identified by the in vitro analyses will be examined for growth inhibition of Giardia trophozoites, and for cytotoxicity in human cells.
# Step,Parameter,Value,Description
# 1,Enzyme reagent,2 uL,40 nM FBPA
# 2,Compound,23 nL,3.68 nM-57.5 uM final concentration
# 3,Time,10 min,RT Incubation
# 4,Substrate/detection Reagent,2 uL,Substrate + enzyme coupling system + AmpLite Red kit
# 5,Time,20 min,RT Incubation
# 6,Detector,525 nm/598 nm (Fluorescence),ViewLux Fluorescence Read (Read 1)
# 1,Medium-binding black solid-bottom Kalypsys plates. FRD or Kalypsys dispenser, 2 uL of FBPA enzyme. Bottle kept at 4C.
# 2,Compound Library (10 mM ,1:5 dilution). Pin-transferred for a [final] range of 3.68 nM-57.5 uM.
# 4,FRD or Kalypsys dispenser, 2 uL of reaction mixture. Bottle kept at 4C and covered in foil to protect from light.
# 6,ViewLux Protocol 1194; Excitation filter wheel A (525/20 Pol; BODIPY TMR FP), Emission filter wheel B (598/25 S; BODIPY TMR FP S).
# Keywords: Fructose-bisphosphate aldolase, FBPA , Giardia lamblia , Giardia, HTS, Inhibitors
# % is set by controls: 0 for no effect and ±100 for the full control effect; potency is the fitted concentration of half-maximal effect.
Structure (SMILES),"activity, negative = inhibition [%]",Potency
CS(=O)(=O)N1CCc2cc(C(=O)Nc3ccccc3Br)ccc21,10.4,
COc1ccc(CCNCc2c(-c3ccccc3)n(C)c3ccccc23)cc1,-29.6,
CCCCC1(C(=O)OCC)NC(c2ccc(O)cc2)C2C(=O)N(c3ccccc3)C(=O)C21 (configuration not stated),7.01,
CCOc1ccccc1/C=N/NC(=O)CNC(=O)COc1ccccc1,,17.7 µM (active)
CN(C)c1ccc(NC(=O)CSc2n[nH]c(-c3ccco3)n2)cc1,-5.76,
COc1ccccc1C(=O)CSc1cccc[n+]1[O-],2,
CC(C)c1ccc(S(=O)(=O)N2CCC3(CC2)OCCO3)cc1,7.89,
Cc1cnc(NC(=O)c2ccccn2)s1,,7.92 µM (active)
CC(C)NC(=O)C(=O)N/N=C/c1ccco1,-7.41,
O=C(N/N=C/c1ccco1)c1ccc(C(=O)N/N=C/c2ccco2)o1,-12.7,
O=[N+]([O-])c1ccc(Sc2n[nH]c(-c3ccco3)n2)nc1,-26.1,
Cc1cc(C)nc(N/N=C/c2ccc([N+](=O)[O-])o2)n1,,28.2 µM (active)
COc1ccc(C2=NN(C(=O)c3ccccc3C(=O)O)C(c3ccccc3O)C2)cc1 (configuration not stated),12.5,
COc1ccc(-c2csc(Nc3ccc(O)cc3)n2)cc1,-23,
CC(=O)N[C@@H](C)C(=O)N1CCC(n2nccc2NC(=O)CCCc2ccccc2)CC1,-11.4,
O=C(CCC(=O)n1ncc2ccccc21)NCc1ccccc1Cl,8.97,

Structure (SMILES),"activity, negative = inhibition [%]",Potency
Cc1cnc(NC(=O)c2ccc(Cl)nc2)s1,-13.5,
CCCOc1ccc(-c2c(C(=O)N/N=C/c3ccco3)nnn2-c2nonc2N)cc1,7.42,
Cc1cccc(NC(=S)N2CCC(c3nc4ccccc4s3)CC2)c1,-0.249,
C=CCOc1ccccc1/C=N/NC(=O)Cc1ccccc1,9.96,
N=c1ccccn1Cc1ccccc1,12.5,
O=S(=O)(c1ccc(Br)c2ccccc12)N1CCOCC1,1.75,
O=C(NC(=S)Nc1ccc(S(=O)(=O)N2CCOCC2)cc1)c1ccccc1[N+](=O)[O-],-23.5,
O=C(c1ccccc1)N1N=C(c2ccccc2O)CC1c1ccc(Br)cc1 (configuration not stated),-3.32,
CC(C)c1ccc(/C=C2\NC(=O)NC2=O)cc1,-2.07,
Cc1cccc([C@@H]2[C@@H]3C(=O)N(C)C(=O)[C@@H]3[C@@H]3C(=O)Nc4ccccc4C(=O)N23)c1,-14.7,
COc1ccc(-c2csc(Nc3ccccn3)n2)cc1,-13.5,
COc1ccc(Nc2ncnc3ccc(Br)cc23)c(OC)c1,11.8,
COc1ccc(C(=O)Nc2ccc(C3(C#N)CCCC3)cc2)cc1OC,-4.77,
O=C(CN1CCCCCC1)Nc1c(Cl)cc(Cl)cc1Cl,5.6,
Cc1nnc(N/N=C/c2ccccn2)[nH]c1=O,,1.99 µM (active)
CC1CCCN(S(=O)(=O)c2ccc(C(=O)Nc3nnc(-c4ccncc4)o3)cc2)C1 (configuration not stated),,7.06 µM (active)
